From ChEMBL document CHEMBL1961873, “Compounds: GSK PKIS; Assays: Nanosyn kinase panel” (2012) come the findings set out here.

Molecules are shown by their SMILES.

For assay [1], the target named is T1, Serine/threonine-protein kinase Nek9 (Homo sapiens) (UniProt Q8TD19).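 Note: each value is a mean percent inhibition of NEK9.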
T1 sequence (whole entry): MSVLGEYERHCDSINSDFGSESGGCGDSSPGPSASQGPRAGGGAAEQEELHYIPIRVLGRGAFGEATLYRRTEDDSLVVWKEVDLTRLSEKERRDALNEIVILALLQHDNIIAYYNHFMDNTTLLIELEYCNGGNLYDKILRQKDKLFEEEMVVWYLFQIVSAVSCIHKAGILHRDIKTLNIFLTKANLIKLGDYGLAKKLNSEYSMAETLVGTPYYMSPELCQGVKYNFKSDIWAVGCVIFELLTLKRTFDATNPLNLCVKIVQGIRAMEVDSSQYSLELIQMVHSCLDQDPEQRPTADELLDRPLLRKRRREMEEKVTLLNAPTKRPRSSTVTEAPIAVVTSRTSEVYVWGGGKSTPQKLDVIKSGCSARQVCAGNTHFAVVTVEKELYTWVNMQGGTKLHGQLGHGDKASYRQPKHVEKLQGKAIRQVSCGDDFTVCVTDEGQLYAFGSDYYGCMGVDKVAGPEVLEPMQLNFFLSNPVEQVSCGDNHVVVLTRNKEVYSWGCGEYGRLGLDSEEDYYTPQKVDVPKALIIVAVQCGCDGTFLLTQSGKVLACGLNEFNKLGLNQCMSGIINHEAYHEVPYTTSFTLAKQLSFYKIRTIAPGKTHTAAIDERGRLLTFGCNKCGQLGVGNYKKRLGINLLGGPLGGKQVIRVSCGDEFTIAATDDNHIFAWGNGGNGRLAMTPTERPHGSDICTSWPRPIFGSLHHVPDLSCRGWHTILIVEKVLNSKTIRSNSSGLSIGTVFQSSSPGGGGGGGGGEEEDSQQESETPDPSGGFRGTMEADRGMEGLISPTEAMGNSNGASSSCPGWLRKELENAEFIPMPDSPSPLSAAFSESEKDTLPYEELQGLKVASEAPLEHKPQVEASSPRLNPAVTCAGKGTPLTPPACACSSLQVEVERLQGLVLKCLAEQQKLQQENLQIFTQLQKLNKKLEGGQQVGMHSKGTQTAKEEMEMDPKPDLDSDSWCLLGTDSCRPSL
Particulars: at 1 µM.

In assay [2] the target is Serine/threonine-protein kinase PLK1 (Homo sapiens) (UniProt P53350). Particulars: at 0.1 µM.
Chain of Serine/threonine-protein kinase PLK1 (Homo sapiens) (P53350 whole entry): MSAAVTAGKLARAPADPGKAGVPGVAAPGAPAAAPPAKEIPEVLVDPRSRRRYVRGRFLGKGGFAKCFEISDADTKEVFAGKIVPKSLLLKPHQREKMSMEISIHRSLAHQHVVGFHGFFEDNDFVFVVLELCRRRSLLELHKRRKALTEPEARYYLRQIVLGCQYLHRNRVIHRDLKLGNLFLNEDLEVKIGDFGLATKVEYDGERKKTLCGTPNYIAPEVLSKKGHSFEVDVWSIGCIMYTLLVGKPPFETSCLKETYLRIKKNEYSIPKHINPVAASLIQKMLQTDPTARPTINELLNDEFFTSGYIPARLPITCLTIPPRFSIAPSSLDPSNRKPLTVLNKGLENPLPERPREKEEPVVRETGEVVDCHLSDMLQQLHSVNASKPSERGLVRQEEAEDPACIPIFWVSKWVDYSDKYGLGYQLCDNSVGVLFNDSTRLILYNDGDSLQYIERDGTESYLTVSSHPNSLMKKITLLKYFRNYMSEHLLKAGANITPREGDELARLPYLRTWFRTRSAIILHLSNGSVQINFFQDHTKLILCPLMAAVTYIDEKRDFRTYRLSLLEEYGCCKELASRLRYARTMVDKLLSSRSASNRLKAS
The target is the same in assay [3]. Particulars: at 1 µM.
For assay [4], the target named is T2, Dual specificity protein kinase TTK (Homo sapiens) (UniProt P33981).
T2 sequence (whole entry): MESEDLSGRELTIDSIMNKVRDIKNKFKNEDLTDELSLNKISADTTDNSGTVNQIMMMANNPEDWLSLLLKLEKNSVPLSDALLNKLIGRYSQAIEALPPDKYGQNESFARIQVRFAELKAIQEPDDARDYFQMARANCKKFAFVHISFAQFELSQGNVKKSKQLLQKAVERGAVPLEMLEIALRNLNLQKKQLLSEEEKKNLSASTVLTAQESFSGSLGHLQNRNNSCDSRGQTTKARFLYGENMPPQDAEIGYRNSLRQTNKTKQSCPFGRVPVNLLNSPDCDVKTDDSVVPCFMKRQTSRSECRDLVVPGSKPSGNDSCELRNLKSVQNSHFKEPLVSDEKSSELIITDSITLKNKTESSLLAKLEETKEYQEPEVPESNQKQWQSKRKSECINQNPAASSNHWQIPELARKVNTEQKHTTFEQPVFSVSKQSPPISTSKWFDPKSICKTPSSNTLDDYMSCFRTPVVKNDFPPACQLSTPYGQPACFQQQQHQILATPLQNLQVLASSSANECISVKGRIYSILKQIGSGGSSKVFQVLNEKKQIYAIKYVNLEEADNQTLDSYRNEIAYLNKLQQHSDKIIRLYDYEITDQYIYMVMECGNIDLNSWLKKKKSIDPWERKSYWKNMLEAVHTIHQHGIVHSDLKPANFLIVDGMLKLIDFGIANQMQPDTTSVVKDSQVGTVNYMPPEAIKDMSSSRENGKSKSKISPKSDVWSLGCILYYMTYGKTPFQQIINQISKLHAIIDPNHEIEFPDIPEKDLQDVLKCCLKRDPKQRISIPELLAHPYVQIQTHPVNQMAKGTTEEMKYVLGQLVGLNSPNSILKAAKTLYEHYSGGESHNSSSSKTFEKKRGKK
Particulars: at 0.1 µM.

The subject of assay [5] is T3, Receptor-type tyrosine-protein kinase FLT3 (Homo sapiens), P36888 [D835Y].
T3 sequence (whole entry): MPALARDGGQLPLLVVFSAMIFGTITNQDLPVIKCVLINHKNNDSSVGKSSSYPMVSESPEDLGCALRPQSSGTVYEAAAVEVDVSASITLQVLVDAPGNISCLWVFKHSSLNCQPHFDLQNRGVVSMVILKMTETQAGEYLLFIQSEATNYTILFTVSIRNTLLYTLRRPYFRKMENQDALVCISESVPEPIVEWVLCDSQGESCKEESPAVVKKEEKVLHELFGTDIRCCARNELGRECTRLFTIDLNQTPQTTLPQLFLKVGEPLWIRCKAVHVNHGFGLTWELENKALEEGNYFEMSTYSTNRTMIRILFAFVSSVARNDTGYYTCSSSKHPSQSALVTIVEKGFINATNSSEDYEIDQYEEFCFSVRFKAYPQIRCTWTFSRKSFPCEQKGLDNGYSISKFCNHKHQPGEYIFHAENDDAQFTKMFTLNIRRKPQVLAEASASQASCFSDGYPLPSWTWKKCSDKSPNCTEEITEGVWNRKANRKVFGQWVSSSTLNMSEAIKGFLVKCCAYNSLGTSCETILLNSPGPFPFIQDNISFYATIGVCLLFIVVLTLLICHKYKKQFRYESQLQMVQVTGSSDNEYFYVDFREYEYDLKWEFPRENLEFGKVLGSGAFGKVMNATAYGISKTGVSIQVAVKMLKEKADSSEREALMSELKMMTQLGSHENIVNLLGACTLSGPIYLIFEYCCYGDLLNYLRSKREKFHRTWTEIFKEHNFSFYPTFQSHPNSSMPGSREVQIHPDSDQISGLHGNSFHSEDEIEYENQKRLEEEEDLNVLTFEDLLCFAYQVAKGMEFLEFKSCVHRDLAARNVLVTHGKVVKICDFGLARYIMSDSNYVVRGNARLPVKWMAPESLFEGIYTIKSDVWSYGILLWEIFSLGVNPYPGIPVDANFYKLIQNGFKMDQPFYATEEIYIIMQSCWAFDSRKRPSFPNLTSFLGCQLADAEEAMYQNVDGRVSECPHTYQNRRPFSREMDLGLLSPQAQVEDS
The settings on record: at 1 µM.

Assay [6] addresses Vascular endothelial growth factor receptor 3 (Homo sapiens) (UniProt P35916). Particulars: at 0.1 µM.
For assay [7] the target is unchanged. Particulars: at 1 µM.
The target of assay [8] is Macrophage colony-stimulating factor 1 receptor (Homo sapiens) (UniProt P07333). The settings on record: at 0.1 µM.
Chain of Macrophage colony-stimulating factor 1 receptor (Homo sapiens) (P07333 whole entry): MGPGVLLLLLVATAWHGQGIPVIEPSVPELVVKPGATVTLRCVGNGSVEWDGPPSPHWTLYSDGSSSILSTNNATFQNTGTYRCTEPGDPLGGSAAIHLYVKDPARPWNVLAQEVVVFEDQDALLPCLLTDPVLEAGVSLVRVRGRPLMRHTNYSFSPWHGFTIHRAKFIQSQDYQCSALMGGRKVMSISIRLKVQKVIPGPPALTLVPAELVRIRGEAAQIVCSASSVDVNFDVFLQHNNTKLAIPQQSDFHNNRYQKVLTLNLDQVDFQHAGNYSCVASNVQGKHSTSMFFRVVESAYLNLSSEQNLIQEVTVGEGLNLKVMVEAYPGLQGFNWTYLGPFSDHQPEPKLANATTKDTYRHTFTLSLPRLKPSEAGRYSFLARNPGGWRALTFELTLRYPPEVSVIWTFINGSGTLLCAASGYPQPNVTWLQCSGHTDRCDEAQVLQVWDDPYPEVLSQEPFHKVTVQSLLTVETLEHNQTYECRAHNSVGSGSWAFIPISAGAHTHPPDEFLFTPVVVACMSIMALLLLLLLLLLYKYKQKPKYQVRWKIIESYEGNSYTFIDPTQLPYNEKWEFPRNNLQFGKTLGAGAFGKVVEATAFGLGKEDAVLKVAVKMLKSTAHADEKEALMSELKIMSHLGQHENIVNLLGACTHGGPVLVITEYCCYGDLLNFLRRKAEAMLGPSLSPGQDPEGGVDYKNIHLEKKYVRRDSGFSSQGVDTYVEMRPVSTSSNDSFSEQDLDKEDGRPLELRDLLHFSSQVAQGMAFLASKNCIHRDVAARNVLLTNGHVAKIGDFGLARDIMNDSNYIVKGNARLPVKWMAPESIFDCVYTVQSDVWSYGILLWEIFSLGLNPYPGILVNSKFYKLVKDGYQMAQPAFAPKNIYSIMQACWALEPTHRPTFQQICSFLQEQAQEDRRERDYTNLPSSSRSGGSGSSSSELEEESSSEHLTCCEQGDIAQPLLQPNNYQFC
Assay [9] shares this target. Particulars: at 1 µM.
For assay [10], the target named is Tyrosine-protein kinase Fyn (Homo sapiens) (UniProt P06241). Particulars: at 0.1 µM.
Chain of Tyrosine-protein kinase Fyn (Homo sapiens) (P06241 2-537 limits assumed): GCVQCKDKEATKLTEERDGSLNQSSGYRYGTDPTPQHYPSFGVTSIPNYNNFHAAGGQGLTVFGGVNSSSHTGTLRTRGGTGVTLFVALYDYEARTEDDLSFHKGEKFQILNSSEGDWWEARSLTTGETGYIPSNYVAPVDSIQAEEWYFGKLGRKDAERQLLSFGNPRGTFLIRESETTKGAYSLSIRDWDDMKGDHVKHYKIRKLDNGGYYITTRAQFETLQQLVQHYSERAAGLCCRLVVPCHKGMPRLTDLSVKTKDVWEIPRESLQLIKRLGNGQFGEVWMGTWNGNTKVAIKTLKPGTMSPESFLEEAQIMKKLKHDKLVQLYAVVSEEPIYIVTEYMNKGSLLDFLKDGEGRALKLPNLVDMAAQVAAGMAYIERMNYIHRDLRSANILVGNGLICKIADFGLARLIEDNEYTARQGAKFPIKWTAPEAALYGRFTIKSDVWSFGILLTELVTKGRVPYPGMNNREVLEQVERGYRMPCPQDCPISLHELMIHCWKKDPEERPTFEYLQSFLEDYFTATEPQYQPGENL

Chain of Vascular endothelial growth factor receptor 3 (Homo sapiens) (P35916 whole entry): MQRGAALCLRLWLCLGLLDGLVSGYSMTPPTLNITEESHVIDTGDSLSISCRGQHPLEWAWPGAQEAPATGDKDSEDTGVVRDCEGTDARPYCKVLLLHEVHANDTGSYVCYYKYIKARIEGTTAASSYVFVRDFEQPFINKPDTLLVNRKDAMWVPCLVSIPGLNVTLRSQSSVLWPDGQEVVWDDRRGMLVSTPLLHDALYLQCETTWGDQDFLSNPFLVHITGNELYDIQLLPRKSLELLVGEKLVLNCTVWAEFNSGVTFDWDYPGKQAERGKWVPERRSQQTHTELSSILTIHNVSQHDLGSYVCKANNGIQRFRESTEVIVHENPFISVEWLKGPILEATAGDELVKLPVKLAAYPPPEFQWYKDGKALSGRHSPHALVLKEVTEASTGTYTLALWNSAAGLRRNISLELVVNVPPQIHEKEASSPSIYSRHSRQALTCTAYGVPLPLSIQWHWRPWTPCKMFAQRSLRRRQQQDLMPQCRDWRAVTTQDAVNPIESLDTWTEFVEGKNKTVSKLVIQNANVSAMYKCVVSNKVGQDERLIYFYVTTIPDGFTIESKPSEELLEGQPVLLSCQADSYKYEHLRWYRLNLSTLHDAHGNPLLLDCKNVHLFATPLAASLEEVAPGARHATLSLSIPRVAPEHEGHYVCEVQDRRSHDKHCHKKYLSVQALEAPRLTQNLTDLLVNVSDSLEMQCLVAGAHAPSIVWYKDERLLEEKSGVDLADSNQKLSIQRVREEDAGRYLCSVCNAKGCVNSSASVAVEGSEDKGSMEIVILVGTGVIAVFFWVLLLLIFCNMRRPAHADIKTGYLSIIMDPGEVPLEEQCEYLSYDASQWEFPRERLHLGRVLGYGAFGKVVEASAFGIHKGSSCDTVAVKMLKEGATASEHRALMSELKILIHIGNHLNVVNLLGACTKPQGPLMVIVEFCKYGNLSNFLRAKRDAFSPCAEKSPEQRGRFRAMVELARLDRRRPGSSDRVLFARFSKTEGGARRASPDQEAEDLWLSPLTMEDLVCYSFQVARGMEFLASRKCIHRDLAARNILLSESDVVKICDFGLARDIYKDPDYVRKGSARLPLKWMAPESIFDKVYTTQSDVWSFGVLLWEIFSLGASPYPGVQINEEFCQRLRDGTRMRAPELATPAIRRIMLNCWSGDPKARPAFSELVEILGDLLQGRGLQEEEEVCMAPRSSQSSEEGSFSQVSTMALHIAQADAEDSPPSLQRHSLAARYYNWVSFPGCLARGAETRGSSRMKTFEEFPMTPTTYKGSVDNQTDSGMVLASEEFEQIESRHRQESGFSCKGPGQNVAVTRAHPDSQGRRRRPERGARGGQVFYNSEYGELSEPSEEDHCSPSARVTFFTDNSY

Turning to `CC1=C(C(=O)Nc2ccc3[nH]ncc3c2)C(c2ccc3ccccc3c2)CC(=O)N1` (centres undefined), the inhibition – broadly, the change of the read-out against control, counted positive when it falls – in assay [1] is 2.05%; in [2], 2.98%; in assay [3] it was 1.98%; in assay [4], 5.26%; in [5], 1.5%; in assay [6], 1.27%. Moreover, the inhibition in [7] was found to be 3.27%; in assay [8], 7.17%; in [9], 2.62%; in [10], 2%.

Regarding `COc1ccc(-c2nn3ncccc3c2-c2ccnc(Nc3ccc(Cl)c(C(F)(F)F)c3)n2)cc1`, the inhibition is 6.74% in assay [1]; 0.21% in assay [2]; 3.01% in assay [3]; 5.35% in [4]; -6.5% in assay [5]; -0.61% in [6]. Further, the inhibition in assay [7] was 3.27%; in assay [8], -1.71%; in assay [9] it was 5.03%; in assay [10], 3.8%.

In the case of `CN(C)c1cc2c(Nc3ccc4nc(Cc5ccccc5)[nH]c4c3)ncnc2cn1`, the inhibition in assay [1] was 10.6%; in [2], 6.15%; in assay [3], 6.34%; in assay [4], 13.2%; in [5], -1.97%; in assay [6], 7.56%. For the same molecule, the inhibition was 11.3% in assay [7], 4.7% in assay [8], 15.4% in assay [9] and 4.62% in assay [10].

`NS(=O)(=O)c1ccc(N/N=C2\C(=O)Nc3ccc(C(=O)NCCc4c[nH]cn4)cc32)cc1`: the inhibition in assay [1] is 10.4%; in [2], 5.66%; in assay [3], 10.8%; in [4], 37.9%; in [5] it was 48%; in assay [6], 6.93%. The inhibition came out at 26.4% in assay [7], 15.4% in assay [9] and 3.46% in assay [10].

Consider `CC(C)=Cc1cccc2c1/C(=N/Nc1ccc(S(N)(=O)=O)cc1)C(=O)N2`, for which the inhibition in [1] was 1.52%; in [2] it was -0.43%; in assay [3] it was 0.59%; in assay [4], 11.7%; in [5], 66.6%; in assay [6], 4.82%. The inhibition in [7] came to 46.6%; in assay [8], 41.8%; in assay [9], 86.8%; in assay [10], 4.49%.

Regarding `COc1cc2ncn(-c3cc(OCc4ccccc4C(F)(F)F)c(C(N)=O)s3)c2cc1OC`, the inhibition was 58.7% in [1]; 93.4% in assay [2]; 96.3% in assay [3]; 7.82% in [4]; 14.5% in assay [5]; 6.89% in assay [6]. The inhibition was 53.1% in assay [7] and -0.99% in assay [10].

Turning to `CCc1cccc(NC(=O)Nc2ccc(Oc3ccc4nc(NC(=O)OC)[nH]c4c3)cc2)c1`, the inhibition is 3.95% in assay [1]; 2.03% in [2]; 1.1% in assay [3]; 6.8% in [4]; 6.29% in [5]; 7.64% in [6]. Moreover, the inhibition is 16.3% in assay [7], 44.8% in assay [8], 54.6% in [9] and -2.29% in assay [10].

With `COc1cc2ncn(-c3cc(O[C@H](C)c4ccccc4Cl)c(C(N)=O)s3)c2cc1OC`, the inhibition in assay [1] stood at 91.6%; in assay [4], 9.01%; in [5] it was 39.6%; in assay [6], 31.8%; in assay [7], 81.3%; in assay [8], 8.07%. Moreover, the inhibition in assay [9] came to 41.9%; in assay [10], 2%.

Turning to `c1cnn2ncc(-c3ccnc(Nc4ccc5c(c4)OCCO5)n3)c2c1`, the inhibition amounted to 49.9% in [1]; 8.35% in assay [2]; 29.4% in assay [3]; 11.9% in assay [4]; 36.1% in assay [5]; 8.6% in assay [6]. For the same molecule, the inhibition in [7] worked out at 21.8%; in [8], 44.5%; in assay [9] it was 85.7%; in assay [10] it was 1.57%.

For the molecule `COc1ccc(COc2ccc(Cc3cnc(N)nc3N)cc2OC)cc1`, the inhibition in assay [1] was -4.1%; in assay [2], 0.21%; in [3], 3.71%; in assay [4], -2.66%; in [5] it was -1.91%; in [6] it was -2.95%. For the same molecule, the inhibition in [7] is -0.86%; in [10], 0.22%.

As for `CCN1CCC(CC(=O)Nc2n[nH]c3nc(-c4cccs4)c(Br)cc23)CC1`, the inhibition in assay [1] is 0.2%; in [2], -3.36%; in [3], -3.47%; in assay [4], -6.26%; in [5] it was 10.7%; in assay [6], 1.17%. For the same molecule, the inhibition is 2.51% in assay [7], -2.02% in assay [8], 0.93% in assay [9] and -0.42% in assay [10].

`CNC(=O)c1cncc(/C=C/c2c(Cl)cccc2Cl)c1`: the inhibition in [1] was 5.75%; in assay [2] it was 3.89%; in assay [3], 7.28%; in assay [4], 17%; in assay [5], -3.57%; in assay [6], -7.73%. For the same molecule, the inhibition in assay [8] was 7.17%; in [9], 41.1%; in assay [10] it was 0.89%.

As to `CCCN1CCC=C(c2ccc(Nc3nc(Nc4ccccc4C(N)=O)c4cc[nH]c4n3)c(C)c2)C1`, the inhibition in [1] is 7.97%; in assay [2], 13.9%; in assay [3], 53.6%; in [4] it was 70.8%; in [5], 20.8%; in [6], 9%. In addition, the inhibition in assay [7] was 26.6%; in assay [8], 27.4%; in [9], 63.1%; in [10] it was 4.83%.

Take `CS(=O)(=O)CCNCc1nc(-c2ccc3ncnc(Nc4ccc(F)c(Cl)c4)c3c2)cs1`: the inhibition is -7.92% in assay [1]; 1.65% in [2]; 1.15% in assay [3]; 1.71% in [4]; 5.8% in assay [5]; 3.61% in [6]. Further, the inhibition was 6.4% in assay [7], 1.81% in assay [8], 3.54% in [9] and -1.21% in [10].

`COc1cc2ncn(-c3cc(O[C@@H](C)c4ccccc4Cl)c(C(N)=O)s3)c2cc1OC`: the inhibition in [1] turned out to be 38.4%; in assay [4], 6.36%; in [5], 3.92%; in [6] it was 19.7%; in [7], 67.6%; in assay [8] it was 1.84%. Besides, the inhibition in [9] is 9.87%; in [10] it was 3.53%.

Regarding `Cc1cc(O)cc(C)c1/C=C/c1cncc(-c2nn[nH]n2)c1`, the inhibition in assay [1] is 8.64%; in assay [2], 3.41%; in [3] it was 4.38%; in assay [4], 7.11%; in assay [5], -0.25%; in assay [6], -9.76%. The results for the inhibition in assay [8], in assay [9] and in [10] were 8.02%, 36.1% and 3.99%, respectively.

As to `NCc1ccc(-c2nc(-c3ccc(Cl)c(O)c3)c(-c3ccncc3)[nH]2)cc1`, the inhibition in [1] is -0.05%; in [2], 4.25%; in [3] it was 2.1%; in assay [4], 2.08%; in assay [5], 1.57%; in [6], 19.7%. Also, the inhibition came out at 69% in [7], 0.23% in assay [8], 5.68% in [9] and 5.91% in [10].
